Laboratory results from PubChem BioAssay (Tox21).
Results filed as inconclusive are left out. The source made the active and inactive calls. Unless noted, calls come from the whole dose curve; as a rule, active = well fitted curve in the direction sought with a large enough effect in the repeat runs; inconclusive = weak or mixed curves; inactive = no such curve, though single readings can be large; an effect the other way counts as inactive or inconclusive.

Experiments:
[1] = qHTS assay for small molecule agonists of the p53 signaling pathway (AID 651631; calls by dose curve; note: nearly all actives have a fitted effect of over 15% in size; note: potency is the fitted concentration of half-maximal effect)
In short: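 Beta-lactamase reporter activity under p53 response elements was quantified in HCT-116 cells by FRET fluorescence, following 16 h incubation with test compounds at 37 °C and 2 h substrate development at room temperature.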

[2] = qHTS assay for small molecule agonists of the p53 signaling pathway - cell viability (AID 651633; calls by dose curve; note: nearly all actives have a fitted effect of over 30% in size; note: potency is the fitted concentration of half-maximal effect)
In short: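 p53RE-bla cells, seeded at 4,000 per well and rested 5 h at 37 C/5% CO2, received compounds in DMSO for 16 h at 37 C. CellTiter-Glo was then added, and luminescence was read after 30 min at room temperature to gauge cytotoxicity.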

[3] = qHTS assay for small molecule disruptors of the mitochondrial membrane potential - cell viability (AID 720634; calls by dose curve; note: nearly all actives have a fitted effect of over 20% in size; note: potency is the fitted concentration of half-maximal effect)
In short: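 ATP-based luminescent viability readout (CellTiter-Glo, 30 min, room temperature) in HepG2 cells multiplexed with the m-MPI membrane potential dye; compound exposure lasted 1 hr at 37 C.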

[4] = qHTS assay for small molecule disruptors of the mitochondrial membrane potential (AID 720635); note: potency is the fitted concentration of half-maximal effect
In short: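 HepG2 cells (2,000/well) attached overnight at 37C, then took compound for 1 hr at 37C, 5% CO2. Mito-MPS dye was added for 30 min; fluorescence was read at 490/535 nm (monomers) and 540/590 nm (aggregates).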

[5] = qHTS assay to test for compound auto fluorescence at 590 nm (red) in HepG2 cells (AID 720674)
In short: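 Rose Bengal sodium served as the red fluorophore standard. HepG2 monolayers (overnight attachment, MEM with 10% FBS) were exposed to test compounds for 1 hr at 37 C and read at Ex 540/Em 590 nm.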

[6] = qHTS assay to test for compound auto fluorescence at 535 nm (green) in HepG2 cells (AID 720675)
[7] = qHTS assay to test for compound auto fluorescence at 590 nm (red) in HEK293 cells (AID 720679)
In short: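 HEK293 cells (2,000/well, 10% dialyzed FBS) attached 4-5 hr, then dosed with compound or DMSO and incubated overnight at 37C, 5% CO2. Red fluorescence read at 540/590 nm, Rose Bengal sodium as reference fluorophore.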

[8] = qHTS assay to test for compound auto fluorescence at 535 nm (green) in HEK293 cells (AID 720680)
[9] = qHTS assay to test for compound auto fluorescence at 460 nm (blue) in HEK293 cell free culture (AID 720681)
In short: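 Test compounds were pinned into cell-free culture medium (DMEM with 10% FBS) and fluorescence was read directly at Ex/Em 405/460 nm. Signals were expressed as fluorescence equivalents of triamterene, with DMSO vehicle as control.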

[10] = qHTS assay to test for compound auto fluorescence at 590 nm (red) in HEK293 cell free culture (AID 720683)
In short: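 Tox21 10K library compounds were pinned into cell-free DMEM with 10% FBS and fluorescence was read at excitation 540 nm. Activity is expressed as Rose Bengal sodium equivalency.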

[11] = qHTS assay to test for compound auto fluorescence at 590 nm (red) in HepG2 cell free culture (AID 720684)
In short: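 Ex 540 / Em 590 nm read of compound in cell-free MEM (10% FBS). Rose Bengal sodium reference.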

[12] = qHTS assay to test for compound auto fluorescence at 460 nm (blue) in HepG2 cell free culture (AID 720685)
In short: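 Cell-free plates of MEM plus 10% FBS received 23 nL compound or DMSO vehicle; blue-channel (405/460 nm) intensity scored against triamterene as reference fluorophore.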

[13] = qHTS assay to test for compound auto fluorescence at 535 nm (green) in HepG2 cell free culture (AID 720686)
[14] = biological target: Glucocorticoid receptor (Homo sapiens) (UniProt P04150); assay: qHTS assay to identify small molecule antagonists of the glucocorticoid receptor (GR) signaling pathway (AID 720692; active = well fitted inhibition curve with a large enough effect in the signal ratio in the repeat runs, not every such curve was filed as active; the % refers to the signal ratio; note: potency is the fitted concentration of half-maximal effect)
In short: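 Quantitative HTS in antagonist format: HeLa cells expressing endogenous GR and a stably integrated GRE-bla reporter, stimulated with 5 nM dexamethasone (final) alongside test compounds for 18 h.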

[15] = qHTS assay for small molecules that induce genotoxicity in human embryonic kidney cells expressing luciferase-tagged ATAD5 - cell viability (AID 651634; calls by dose curve; note: nearly all actives have a fitted effect of over 25% in size)
In short: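 After 15.5 hr incubation with compound at 37C, 5% CO2, HEK293T ATAD5-luciferase cells received CellTiter-Fluor reagent; fluorescence intensity was quantified following 30 min at 37C.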

[16] = qHTS assay to test for compound auto fluorescence at 460 nm (blue) in HEK293 cells (AID 720678)
In short: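 HEK293 cells (2,000/well, medium with 10% dialyzed FBS) attached 4-5 hr, then exposed to compound overnight at 37C, 5% CO2. Blue fluorescence read at 405/460 nm, with triamterene as reference fluorophore.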

[17] = qHTS assay to test for compound auto fluorescence at 535 nm (green) in HEK293 cell free culture (AID 720682)
In short: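 Each library compound, or DMSO control, is added by pintool to medium alone, comprising DMEM and 10% FBS. Emission at 535 nm following 485 nm excitation is quantified against fluorescein.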

[18] = qHTS assay to test for compound auto fluorescence at 460 nm (blue) in HepG2 cells (AID 720687)
In short: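 Cells (2,000/well in MEM with 10% FBS) attached overnight at 37 C, then were exposed to compound or DMSO for 1 hr at 37 C, 5% CO2. Fluorescence read at Ex/Em 405/460 nm, expressed as triamterene-equivalent signal.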

[19] = biological target: Glucocorticoid receptor (Homo sapiens) (UniProt P04150); assay: qHTS assay to identify small molecule agonists of the glucocorticoid receptor (GR) signaling pathway (AID 720691; active = well fitted activation curve with a large enough effect in the signal ratio in the repeat runs, not every such curve was filed as active; the % refers to the signal ratio)
In short: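 Cells: GR-bla HeLa, endogenous GR with stably integrated GRE-beta-lactamase reporter. Treatment 18 h, 37 C, compounds delivered in DMSO. Detection via LiveBLAzer B/G FRET substrate, 2 h RT, fluorescence intensity.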

[20] = qHTS assay for small molecules that induce genotoxicity in human embryonic kidney cells expressing luciferase-tagged ATAD5 (AID 651632); note: nearly all actives have a fitted effect of over 15% in size
In short: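 Quantitative HTS in HEK293T expressing luciferase-tagged ATAD5, whose levels rise upon DNA damage. Exposure ran 16 hr at 37C and 5% CO2, with luminescence read 30 min after Amplite addition at room temperature.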

Measured: Potency

Sequence of Glucocorticoid receptor (Homo sapiens) (P04150 whole entry, looked up): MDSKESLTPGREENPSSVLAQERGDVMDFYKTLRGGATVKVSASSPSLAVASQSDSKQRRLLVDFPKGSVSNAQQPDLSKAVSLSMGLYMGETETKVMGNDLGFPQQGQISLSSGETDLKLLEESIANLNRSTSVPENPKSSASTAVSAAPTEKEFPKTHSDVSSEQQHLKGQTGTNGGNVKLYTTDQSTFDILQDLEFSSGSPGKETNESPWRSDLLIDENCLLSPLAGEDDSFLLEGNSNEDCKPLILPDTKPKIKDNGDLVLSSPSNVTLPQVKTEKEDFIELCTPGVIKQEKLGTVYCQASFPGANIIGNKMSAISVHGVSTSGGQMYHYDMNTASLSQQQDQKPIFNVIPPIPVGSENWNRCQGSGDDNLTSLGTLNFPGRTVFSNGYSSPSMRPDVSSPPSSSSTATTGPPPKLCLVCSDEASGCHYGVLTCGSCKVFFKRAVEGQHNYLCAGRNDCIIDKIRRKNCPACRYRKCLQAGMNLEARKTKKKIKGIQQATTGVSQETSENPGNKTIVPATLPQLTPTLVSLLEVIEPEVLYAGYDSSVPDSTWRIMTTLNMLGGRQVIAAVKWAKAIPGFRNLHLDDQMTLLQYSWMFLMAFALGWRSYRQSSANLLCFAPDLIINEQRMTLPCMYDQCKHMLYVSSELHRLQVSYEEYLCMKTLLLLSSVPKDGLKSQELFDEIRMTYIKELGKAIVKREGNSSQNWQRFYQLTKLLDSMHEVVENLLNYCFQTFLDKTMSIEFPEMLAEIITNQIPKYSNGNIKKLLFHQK

COc1cccc2c1cc([N+](=O)[O-])c1c(C(=O)O)cc3c(c12)OCO3
active: [1] 2.43 µM | [4] 48.6 µM | [14] 13.8 µM
not listed: [15] | [16] | [17] | [18] | [19] | [20]
inactive: all other assays above

CC(C)CP(=S)(S)CC(C)C
not listed: [4] | [19] | [20]
inactive: all other assays above

c1cc2c(c(N3CCNCC3)c1)OCCO2
not listed: [4] | [15] | [20]
inactive: all other assays above

CNCC(=O)c1ccc(O)c(O)c1
not listed: [15] | [19] | [20]
inactive: all other assays above

c1cc[c]([Hg][c]2ccccc2)cc1
active: [1] 15.4 µM | [4] 15.4 µM | [14] 0.347 µM
not listed: [2] | [18] | [20]
inactive: all other assays above

O=[N+]([O-])c1cc(Cl)c(Cl)c(Cl)c1
not listed: [1] | [4] | [14] | [19]
inactive: all other assays above

COC(=O)c1ccccc1S(=O)(=O)NC(=O)N(C)c1nc(C)nc(OC)n1
not listed: [1] | [4] | [7] | [12]
inactive: all other assays above

Fc1ccc(C2(Cn3cncn3)OC2c2ccccc2Cl)cc1 (stereo not given)
not listed: [1] | [4] | [14] | [18]
inactive: all other assays above

O=C(Nc1ccccc1)c1ccccc1I
not listed: [1] | [4]
inactive: all other assays above

CCOc1nc(C(Cl)(Cl)Cl)ns1
not listed: [1] | [4] | [14] | [19]
inactive: all other assays above

Cc1ccccc1CO[C@@H]1C[C@@]2(C(C)C)CC[C@]1(C)O2
not listed: [1] | [3] | [4] | [14] | [18] | [19]
inactive: all other assays above

CCOP(=O)(N=C1SCCS1)OCC
not listed: [1] | [4] | [7]
inactive: all other assays above

C=CCC1=C(C)[C@@H](OC(=O)[C@@H]2[C@@H](C=C(C)C)C2(C)C)CC1=O
active: [2] 61.1 µM | [3] 61.1 µM | [4] 15.4 µM | [14] 49 µM
not listed: [1] | [17] | [18] | [19]
inactive: all other assays above

c1coc(-c2nc3ccccc3[nH]2)c1
not listed: [2] | [3] | [4] | [7] | [15] | [17] | [18] | [20]
inactive: all other assays above

ClC(Cl)Br
not listed: [1] | [14] | [19]
inactive: all other assays above
